Assay: inducers of human heat shock response, cell-based, HSE luciferase (AID 1611)
Details: human cells, HSE-luciferase heat shock reporter; stronger effect = higher value

| Compound | fold change |
| --- | --- |
| NC[C@H]1O[C@H](O[C@H]2[C@H](O)[C@@H](O[C@H]3O[C@H](CO)[C@@H](O)[C@H](N)[C@H]3O)[C@H](N)C[C@@H]2N)[C@H](O)[C@@H](O)[C@@H]1O | 1.87 |
| CNCCC=C1c2ccccc2CCc2ccccc21 | 1.45 |
| CC[C@H](C)C(=O)O[C@H]1CCC=C2C=C[C@H](C)C(CCC3C[C@@H](O)CC(=O)O3)[C@H]21 (stereo not given in full) | 1.15 |
| O=C1C[C@@H](c2ccc(O)cc2)Oc2cc(O)cc(O)c21 | 0.8 |
| O=C1c2c(O)cccc2Cc2cccc(O)c21 | 0.93 |
| CC(=O)OCC(=O)[C@@]1(O)CCC2C3CCC4=CC(=O)CC[C@]4(C)C3C(=O)C[C@@]21C (stereo not given in full) | 0.62 |
| CC(Cc1cccc(C(F)(F)F)c1)NCCOC(=O)c1ccccc1 (stereo not given) | 1.03 |
| CN1C2CC(OC(=O)[C@H](CO)c3ccccc3)C[C@H]1[C@H]1OC21 (stereo not given in full) | 1.34 |
| O=C(C1CCCCC1)N1CC(=O)N2CCc3ccccc3C2C1 (stereo not given) | 1.17 |
| COc1ccc(C2Sc3ccccc3N(CCN(C)C)C(=O)C2OC(C)=O)cc1 (stereo not given) | 0.53 |
| CO[C@@H]1[C@@H](O[C@@H]2O[C@H](C)[C@@H](O[C@H]3C[C@@](C)(O)[C@H](O)[C@H](C)O3)[C@H](N(C)C)[C@H]2O)[C@@H](CC=O)C[C@@H](C)[C@@H](O[C@H]2CC[C@H](N(C)C)[C@@H](C)O2)/C=C/C=C/C[C@H](C)OC(=O)C[C@H]1O | 62.6 |
| Cc1cc(C(C)(C)C)cc(C)c1CC1=NCCN1 | 1.28 |
| O=c1cc[nH]c(=S)[nH]1 | 0.78 |
| Cc1ccc(C)c(OCCCC(C)(C)C(=O)O)c1 | 0.57 |
| CCCN(CCC)S(=O)(=O)c1ccc(C(=O)O)cc1 | 0.78 |
| O=C1c2ccccc2C(=O)C1c1ccccc1 | 331 |
| CCN(CC)CCOC(=O)C(c1ccccc1)c1ccccc1 | 1.24 |
| O=C1NS(=O)(=O)c2ccccc21 | 0.91 |
| COc1ccc(NS(=O)(=O)c2ccc(N)cc2)nn1 | 1.39 |
| CC(C)[N+]1(C)C2CC[C@@H]1CC(OC(=O)C(CO)c1ccccc1)C2 (stereo not given in full) | 0.91 |

| Compound | fold change |
| --- | --- |
| O=C1CCC(N2C(=O)c3ccccc3C2=O)C(=O)N1 (stereo not given) | 0.89 |
| Fc1ccc(C(c2ccc(F)cc2)N2CCN(C/C=C/c3ccccc3)CC2)cc1 | 1.3 |
| CCN(CC)CCOC(=O)c1ccc(N)cc1 | 0.94 |
| O=C(O)c1ccccc1O | 0.73 |
| NNc1nncc2ccccc12 | 1.1 |
| CCC(=O)O[C@H]1[C@H](O[C@@H]2[C@@H](C)[C@H](O[C@H]3C[C@@](C)(OC)[C@@H](O)[C@H](C)O3)[C@@H](C)C(=O)O[C@H](CC)[C@@](C)(O)[C@H](O)[C@@H](C)C(=O)[C@H](C)C[C@@]2(C)O)O[C@H](C)C[C@@H]1N(C)C | 1.55 |
| CO[C@]12C[C@@H](COC(=O)c3cncc(Br)c3)CN(C)[C@@H]1Cc1cn(C)c3cccc2c13 | 0.91 |
| Nc1nc2c(ncn2COCCO)c(=O)[nH]1 | 1.01 |
| CC(=O)Oc1cccc(O)c1 | 0.84 |
| COc1ccc(CCN2CCC(Nc3nc4ccccc4n3Cc3ccc(F)cc3)CC2)cc1 | 1.64 |
| Nc1c(Br)cc(Br)cc1CNC1CCC(O)CC1 (stereo not given) | 1.19 |
| O=C1c2ccc(O)c(O)c2C(=O)c2c(O)ccc(O)c21 | 0.67 |
| CC(COc1ccccc1)NC(C)[C@H](O)c1ccc(O)cc1 (stereo not given in full) | 5.01 |
| COc1ccc(CN(CCN(C)C)c2ccccn2)cc1 | 1.01 |
| Cc1c(C(N)=O)cc([N+](=O)[O-])cc1[N+](=O)[O-] | 1.05 |
| N[C@@H]1[C@@H](O)[C@H](O)[C@@H](CO)O[C@H]1O | 1.15 |
| O=C(O)C1CCCNC1 (stereo not given) | 0.81 |
| CCCCCCOc1ccccc1C(N)=O | 0.59 |
| CC(CN1c2ccccc2Sc2ccccc21)N(C)C (stereo not given) | 0.91 |
| CC(=O)Nc1ccccc1 | 0.93 |
